# The list is a sample of the results.
# aSyn 5UTR act = Activators via SNCA 5'UTR binding, MLPCN; alpha-synuclein 5'UTR reporter, activators screen; activity score, % (tested at 7.5 µM), hits read low; 300,000 compounds, 7.1% hits; AID 1814; in the data active means activity score below about -60%
# Hits are given with their value; . = inactive.
SMILES,aSyn 5UTR act
CCOC(=O)c1ccc2nc(C)c(C)nc2c1,-88.2
O=C(Nc1nc2ccccc2[nH]1)C1CCC1,-104
O=C(/C=C/Nc1ccc(F)c(Cl)c1)c1ccco1,-148
Oc1[nH]c2ccccc2c1N=Nc1nncc2ccccc12,-62
Cc1nc2ccc(NC(=O)C3COc4ccccc4O3)cc2s1 (stereo not drawn),-141.3
Cc1ccc(C(=O)NC(=S)N(C)C2CCCCC2)cc1,-84
O=c1[nH]cnc2nn(-c3ccccc3)nc12,-82
CN(CC(=O)NCCc1ccccc1)Cc1ccco1,-81
O=C(CSc1ccc2ccccc2c1Br)Nc1cccc(S(=O)(=O)NC2=NCCCCC2)c1,.
O=C(Nc1nnc(-c2ccco2)o1)c1ccc([N+](=O)[O-])s1,-71
Cc1cccc(NC(=O)c2sc3nc(N)c(C#N)cc3c2N)c1,-156
CN1c2ccsc2/C(=N/Nc2ccccc2)CS1(=O)=O,-123
Clc1ccc(-n2ncc3c(NCCCn4ccnc4)ncnc32)cc1,-111
Cc1nnc(NC(=O)C2COc3ccccc3O2)s1 (stereo not drawn),-118.3
COc1cccc(NC(=O)COc2ccccc2C(N)=O)c1,-75
CCOC(=O)C(=O)Nc1nc(-c2ccc3c(c2)CCN3C(=O)C2CC2)c(C)s1,-76.4
O=[N+]([O-])c1ccc(NC(=S)N/C(=N/CS(=O)(=O)c2ccccc2)c2ccccc2)cc1,-92
COC(c1ccccc1)c1nnc(CCC(=O)N(C)CCOc2ccccc2)o1 (stereo not drawn),-83
Cc1cc(C(=O)NCCC2=CCCCC2)no1,-81
Nc1nnnn1/N=C/c1ccc(N2CCCCC2)c([N+](=O)[O-])c1,-63.9
CSc1nc(-c2ccccc2)nc(NC(C)=O)c1C(C)=O,-62.5
O=C(/C=C/c1cn(-c2ccccc2)nc1-c1cccnc1)c1ccco1,-63
CC(C)c1ccc(OCc2ccc(C(=O)NN3CCN(C)CC3)o2)cc1,-134.4
Cn1c(NC(=O)/C=C\c2ccccc2)cc(=O)n(C)c1=O,-136.8
COc1ccccc1N1CCN(/N=C/c2cccc(Cl)c2)CC1,-196
SMILES,aSyn 5UTR act
O=C(Nc1ccc(F)cc1)c1nsc(Cl)c1Cl,-178
CCOc1ccc(NC(=O)c2cccc3c2C(=O)N(Cc2cccnc2)C3)cc1,-110.7
CN(C)c1ccc(N=Cc2nc(-c3ccccc3)oc2OC(=O)c2cccc(Br)c2)cc1,-165.9
COc1ccc(-c2nnc(NC(=O)c3ccc4c(c3)OCCO4)o2)cc1,.
FCCCOc1ccc(/C=N/OCc2c(Cl)cccc2Cl)cc1,-94
Cc1cc(C(=O)COC(=O)C2=COCCO2)c(C)n1-c1ccc2c(c1)OCO2,-134
Cc1cccc(NC(=O)CCNC(=O)c2ccc(Br)cc2)c1,-93
COc1cc(/C=C(\C#N)c2nc3ccccc3[nH]2)ccc1Oc1ccc([N+](=O)[O-])cn1,-104
N/C(=N\OC(=O)c1ccc(Cl)cc1[N+](=O)[O-])c1ccccn1,-165
COc1ccc(CC(=O)N2CCC(c3ccccc3)C2)cc1 (stereo not drawn),-65
CC1=NN(C(N)=S)C(=O)C1N=Nc1cccc(Cl)c1C (stereo not drawn),-184
Cc1ccc(CSc2ncnc3c2cnn3-c2ccc(C)cc2)cc1,-93.0
CC(/C=C/c1ccc(OCc2ccccc2)cc1)=N\O,-133
CCOc1ccc2nc(SCc3ccccc3C#N)sc2c1,-220
O=C(Nc1nccs1)c1ccccn1,-123.4
Cc1sc2ncnc(N/N=C/c3ccc(O)cc3)c2c1C,-63.6
COc1ccc2[nH]c3c(NCCCN4CCCC4=O)ncnc3c2c1,-96
O=C(CC1OC(=O)c2ccccc21)c1ccco1 (stereo not drawn),-75
COC(=O)c1ccc(C(=O)NC2CCCc3c2cnn3-c2ccc(C)c(C)c2)cc1 (stereo not drawn),.
Cc1ccccc1C(=O)N1CCN(c2ccc(NC(=O)c3ccc([N+](=O)[O-])o3)cc2)CC1,-168
COc1ccc(C)c2sc(N(CCCN(C)C)C(=O)c3ccc4c(c3)OCCO4)nc12,-97
CC(C)C(=O)Nc1cccc(NC(=S)NC(=O)c2ccc(Cl)cc2)c1,-120
CC1(C)CN=c2s/c(=C\c3ccc(Cl)cc3)c(=O)n2C1,-111
O=[N+]([O-])c1cccc(-c2noc(-c3cccs3)n2)c1,-147.1
Cc1ccc(-n2c(-c3ccc(Br)cc3)c[n+]3c2CCc2ccc4cccnc4c2-3)cc1,.
SMILES,aSyn 5UTR act
O=C(Nc1nc(-c2ccccn2)cs1)C12CC3CC(CC(O)(C3)C1)C2,-68
O=C(/C=C/c1c[nH]c2ccccc12)c1cccc2ccccc12,-95
Nc1ccc(C(=O)Nc2cccc(N)c2)cc1,-67
NS(=O)(=O)c1ccc(O)c(NC(=O)c2ccc([N+](=O)[O-])o2)c1,-62
N/C(=N\OC(=O)c1ccc2c(c1)OCO2)c1cccnc1,-138.9
COc1ccc(C(=O)NCCC2=CCCCC2)cc1OC,-81
Cc1ccc(C(=O)Nc2cc(Cl)ccc2OC(=O)c2ccc(C)cc2)cc1,-227
COc1ccc(C(=O)NCCSc2ccccc2)cc1OC,-129.2
COCC(C)N1CCC(Oc2cccc(C(=O)NCCc3ccccc3)c2)CC1 (stereo not drawn),-72
COc1cc2nc(N(C)C)nc(N)c2cc1OC,-78

# High-throughput results (PubChem BioAssay)
